Source: PubChem BioAssay

molecular target: PEG-3 (UniProt Q6IN02); assay: inhibition of PEG-3 promoter-driven reporter – cell-based, HeLa, luciferase, CREF/GAPDH counter-screen panel, dose response (AID 624167); settings: CREF/GAPDH counter-screens; HeLa PEG-Prom luciferase reporter, overnight, run 1, dose range 1, at 100 µM (top of the series) unless noted
Sequence (Q6IN02 whole entry, looked up): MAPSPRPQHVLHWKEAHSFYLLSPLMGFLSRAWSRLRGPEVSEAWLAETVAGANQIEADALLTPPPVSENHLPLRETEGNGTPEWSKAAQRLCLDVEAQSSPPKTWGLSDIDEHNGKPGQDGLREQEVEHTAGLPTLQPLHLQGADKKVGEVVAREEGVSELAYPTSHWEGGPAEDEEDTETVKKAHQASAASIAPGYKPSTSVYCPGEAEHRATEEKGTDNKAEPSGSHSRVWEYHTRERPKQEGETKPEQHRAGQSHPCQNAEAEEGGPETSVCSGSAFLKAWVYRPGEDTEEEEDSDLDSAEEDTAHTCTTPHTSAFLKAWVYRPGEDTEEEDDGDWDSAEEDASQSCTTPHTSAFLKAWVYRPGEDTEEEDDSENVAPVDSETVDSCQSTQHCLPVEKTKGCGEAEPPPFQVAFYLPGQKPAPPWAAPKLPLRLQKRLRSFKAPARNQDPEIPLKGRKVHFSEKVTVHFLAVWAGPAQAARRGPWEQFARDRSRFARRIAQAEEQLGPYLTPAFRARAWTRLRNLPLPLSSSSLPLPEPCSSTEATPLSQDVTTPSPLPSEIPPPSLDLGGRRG

SMILES | inhibition [%]
CCOc1cccc2sc(N(CCCN(C)C)C(=O)c3ccc(S(=O)(=O)N(CC)Cc4ccccc4)cc3)nc12 | 102
CCCN(CCC)CCCNC(=S)Nc1ccc2nc(N3CCCC3)cc(C)c2c1 | 99.6
c1ccc(-c2cc(-c3nc4ccccc4[nH]3)c3ccccc3n2)cc1 | 86.8
COc1ccc(C2NCCc3c2[nH]c2ccccc32)cc1COc1ccc(F)cc1 (centres undefined) | 98.9
COc1ccccc1CN(C)C(=O)c1cc(-c2cc(OC)c(OC)c(OC)c2)nc2ccccc12 | 83.8
CCN1CCCC1CN(Cc1cc2ccc(C)cc2[nH]c1=O)C(=S)Nc1ccc(OC)cc1 (centres undefined) | 102
Cc1ccc2nc(N(CCCN(C)C)C(=O)c3ccc4c(c3)CCCC4)sc2c1 | 99.5
COc1ccc(C2c3ccc4ccccc4c3Oc3ncn(CCCO)c(=N)c32)cc1 (centres undefined) | 102
C[C@@H](NCCCn1cnc2c(OCc3ccccc3)ncnc21)c1cccc2ccccc12 | 94.9
CCc1nc(Nc2ccc(N3CCN(C(C)=O)CC3)cc2)c2oc3ccccc3c2n1 | 101
CC(NS(=O)(=O)OCC(Cl)(Cl)Cl)c1ccc(C(C)(C)C)cc1 (centres undefined) | 101
COCOCCn1cc(CN2CCS(=O)(=O)N(Cc3ccc(-c4ccc(Cl)c(Cl)c4)cc3)C(C(C)C)C2=O)nn1 (centres undefined) | 92.6
O=S(=O)(Nc1cccc2ncccc12)c1cccs1 | 94.5
CN(C)C=NC(=O)c1[nH]c2ccc(Cl)cc2c1-c1ccccc1 | 98.6
Cn1cc(CN2CCCC(C(=O)Nc3ccc(-c4cccc(F)c4)cc3)C2)cn1 (centres undefined) | 101
NCCCNc1nc(N)c([N+](=O)[O-])c(NC2CCCCC2)n1 | 96
c1cc2c3c(cccc3c1)NC1(CCC3(CC1)Nc1cccc4cccc(c14)N3)N2 | 97.7
CN(C)CCNc1ncnc2c1ncn2[C@H]1CN(Cc2ccc(-c3ccccc3)cc2)C[C@@H](CO)O1 | 100
Cc1ccc(-n2cc(CNCCCn3ccnc3C)c(-c3ccc(F)cc3)n2)cc1 | 99.8
Cc1ccc2cccc(OCC(=O)Nc3cccc(S(=O)(=O)N4CCCC4)c3)c2n1 | 94.5

SMILES | inhibition [%]
Cc1cc(Br)ccc1NC(=O)CN1C(=O)C2C3CC(c4ccccc4)C(C3)C2C1=O (centres undefined) | 99.9
Cc1cc2c(c(/C=C/C(=O)c3ccccc3)c1)OC1(C=C2)Oc2ccccc2C(=O)N1C (centres undefined) | 102
CC(=O)N1CCN(c2cc(-c3ccccc3)nc3cc(-c4cccc(Cl)c4)nn23)CC1 | 101
CCCCN(C)CCNC(=O)c1cc(-c2cccnc2)nc2ccc(S(=O)(=O)N3CCC(C)CC3)cc12 | 100
COc1ccc2sc(N(CCCN(C)C)C(=O)c3ccc(S(=O)(=O)N4CCCc5ccccc54)cc3)nc2c1 | 98.4
OCCN1CCN(C2CCC(c3ccc(F)cc3)c3ccc(F)cc32)CC1 (centres undefined) | 102
Cc1nc(-c2ccc(F)cc2)c(CC(=O)N(C)CC(=O)Nc2ccc(Cl)c(C(F)(F)F)c2)s1 | 99.8
O=S(=O)(NC1CC(NS(=O)(=O)OCC(Cl)(Cl)Cl)C2CCCCC12)OCC(Cl)(Cl)Cl (centres undefined) | 102
CN1CCN(CCNC(=O)c2ccc3nc(-c4ccc(F)cc4)c(-c4ccc(F)cc4)nc3c2)CC1 | 99.2
COc1cc(-c2cc(C(=O)Nc3cc(S(=O)(=O)N4CCOCC4)ccc3C)c3ccccc3n2)cc(OC)c1OC | 55.1
O=C(C=Cc1ccccn1)c1ccccc1 | 101
CN(Cc1ccccc1)C(=O)c1ccc(Nc2nc(C(N)Cc3ccccc3)cs2)nc1 (centres undefined) | 102
COc1ccc2c(c1)[nH]c1c(=O)n(/N=C/C3C(C)C=C(C)CC3C)c(=O)[nH]c12 (centres undefined) | -108
O=C(CN1CCN(Cc2ccccc2Cl)CC1)N=Nc1c(O)[nH]c2ccccc12 | 94.2
CC(C)NC(=O)NC(=O)COC(=O)c1c2c(nc3ccccc13)CCC2 | 101
O=C(C[C@H]1C[C@H](C(=O)N2CCCCC2)[C@@]2(CCc3ccccc3)c3[nH]c4ccc(Cl)cc4c3CCN2C1=O)NCCc1ccccn1 | 94
CCN(Cc1ccccc1)S(=O)(=O)c1ccc(C(=O)N(CCCN(C)C)c2nc3cc4c(cc3s2)OCCO4)cc1 | 99.4
COc1ccc(C23CC4CC(CC(C4)C2)C3)cc1C(=O)NCCN(C)C | 101
Cc1ccc(N2CC(C(=O)Nc3nccs3)CC2=O)cc1Cl (centres undefined) | 99.5
